# Data taken from PubChem BioAssay AID504558 (Broad Institute, 2011).
# Out of some 350,000 compounds screened, about 2,400 (0.69%) were called active. The sample holds actives, similar compounds and a random draw of the others, so the mix is not that of the screen. Cut-off read from the data, not from the text of the source: active = inhibition above about 41%; inconclusive = no clear call, values can overlap the other calls; inactive = below that.
# Assay: EBV LMP1-driven NF-kappaB luciferase reporter inhibitors, primary screen, cell-based, luminescence, single point (AID 504558);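 note: 0% = neutral control wells and 100% = reference inhibitor control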
# Conditions: LMP1-induced NF-kappaB luciferase reporter cells, at 12.5 µM, stronger effect = higher value
row,SMILES,inhibition
1,O=C(c1cc(-c2ccc(O)cc2)on1)N1CCOCC1,12% (inactive)
2,C[C@H](CO)N1C[C@H](C)[C@@H](CN(C)Cc2ccc3c(c2)OCO3)OCc2cnnn2CCCC1=O,4.06% (inactive)
3,Cc1ccc([C@H]2N[C@]3(CCCN(Cc4ccccc4)C3=O)[C@H]3C(=O)N(Cc4ccccc4)C(=O)[C@@H]23)cc1,4.09% (inactive)
4,CNC(=O)c1csc(Cc2c(Cl)sc3ccc(Cl)cc23)n1,54.8% (active)
5,Cc1sc2nc(CC(N)=O)[nH]c(=O)c2c1-c1ccccc1,-10.6% (inactive)
6,Cc1ccc(CS(=O)(=O)c2ncc(Cl)c(C(=O)Nc3nnc(C)s3)n2)cc1,85.8% (active)
7,COc1ccc(NC(=O)CN2C(=O)NC(C)(c3ccccc3)C2=O)cn1 (configuration not stated),4.57% (inactive)
8,O=C(COC(=O)c1ccccc1C(=O)N1CCN(c2ccccc2)CC1)NCc1ccccc1,-5.9% (inactive)
9,COC(=O)c1sc(NC(=S)NC(=O)c2ccc(C)cc2)nc1C,-2.09% (inactive)
10,CC1CCCN(C(=O)CN2C(=O)c3ccccc3S2(=O)=O)C1 (configuration not stated),-11.4% (inactive)
11,COc1cc(C)c(CN2CCN(C(=O)CCC(=O)c3ccc(C)s3)CC2)cc1OC,-18.3% (inactive)
12,COc1cc(OC)nc(N/N=C(\c2ccccc2)c2ccncc2)n1,3.44% (inactive)
13,CCn1c(/C=N/NC(=O)c2ccc(OC)cc2)nc2ccccc21,4.88% (inactive)
14,Fc1ccc2[nH]c3c(N4CCSCC4)ncnc3c2c1,53.7% (active)
15,COc1cccc(-c2nnc(NC(=O)c3ccc(S(=O)(=O)N(CC(C)C)CC(C)C)cc3)o2)c1,44.9% (active)
16,COc1ccc(Cl)cc1NC(=O)CN(C)C(=O)c1cn(-c2ccccc2)nc1-c1cccs1,2.49% (inactive)
17,O=C(Nc1nc2ccc([N+](=O)[O-])cc2s1)c1ccc(S(=O)(=O)N2CCCc3ccccc32)cc1,52.5% (active)
18,Cc1cc(=O)[nH]c(=S)[nH]1,80.5% (active)
19,O=C(c1ccccc1)N1CCN(C(=O)c2cc3nc(-c4ccccc4)cc(C(F)(F)F)n3n2)CC1,6.54% (inactive)
20,O=C(O)CC(SCC(=O)Nc1ccc(Br)cc1)C(=O)O (configuration not stated),-3.51% (inactive)
21,COc1ccc(C(=O)/C=C/Nc2ccccn2)cc1,67% (active)
22,Cc1cc(N/C=C\C(=O)c2ccc(Cl)c(Cl)c2)no1,-16.1% (inactive)

row,SMILES,inhibition
1,Cc1cccc(N(CC(=O)N2CCCC2)S(C)(=O)=O)c1C,-6.4% (inactive)
2,CC1c2nc3ccccc3n2C(CC(=O)NCCCN2CCOCC2)C(=O)N1Cc1ccccc1 (configuration not stated),0.985% (inactive)
3,CCOC(=O)CN/C=C(\C#N)c1ccc(F)cc1,1.95% (inactive)
4,CC1CCCC(C)N1C(=O)COC(=O)c1ccccc1C(=O)c1ccccc1 (configuration not stated),-3.93% (inactive)
5,O=C(NCCN1CCOCC1)C1CCN(S(=O)(=O)c2ccccc2)CC1,5.14% (inactive)
6,COC(=O)CCNc1ccc2c(c1)OCCO2,45.2% (active)
7,CC(C)(C)Nc1nc(-c2ccccn2)nc2ccccc12,45.7% (active)
8,CCn1c(SCC(=O)N2CCCC2=O)nc2ccccc21,6.54% (inactive)
9,CCOc1cc(/C=N/NC(=O)c2c(C)nc3ccc(Cl)cn23)ccc1O,-8.3% (inactive)
10,Cc1ccc(C(=O)NC(C)C(c2cccs2)N2CCOCC2)cc1C (configuration not stated),3.97% (inactive)
11,O=C(C[C@H]1C[C@H]2c3cc(NS(=O)(=O)c4ccc(F)cc4)ccc3O[C@H]2[C@H](CO)O1)NCc1cc(F)ccc1F,4.21% (inactive)
12,CC1=C(C(=O)Nc2cccc(C(=O)NCC(C)c3ccccc3)c2)SCCO1 (configuration not stated),-2.25% (inactive)
13,Cc1ccn2cc(C(=O)NC3CCN(Cc4ccccc4)CC3)nc2c1,5.73% (inactive)
14,Cc1ccc(C(=O)N2CCCc3ccccc32)c(Cl)c1,6.82% (inactive)
15,O=C(N/N=C/c1ccccn1)C12CC3CC(CC(C3)C1)C2,-4.71% (inactive)
16,COc1ccc(OC)c(-c2csc(-c3cccs3)n2)c1,0.747% (inactive)
17,Nc1nc(SCc2ccc([N+](=O)[O-])cc2)c2ncn(C3OC(CO)C(O)C3O)c2n1 (configuration not stated),-5.79% (inactive)
18,COc1ccc(OC)c(C(=O)NC2CCCc3c2cnn3-c2cc(C)cc(C)c2)c1 (configuration not stated),-16.3% (inactive)
19,Cc1cc(Cl)ccc1C(=O)C1CCCN(C(=O)c2ccc3c(c2)OCO3)C1 (configuration not stated),-1.16% (inactive)
20,COc1cccc(OCC(=O)NCCS(=O)(=O)N2CCN(c3ccccc3)CC2)c1,1.31% (inactive)
21,COc1cccc(NC(=O)CN(C)C(=O)c2cc(Cl)nc3ccccc23)c1,-0.28% (inactive)
22,O=S1(=O)CCN(C2CCCCCCCCCCC2)CC1,3.93% (inactive)

row,SMILES,inhibition
1,O=C(Nc1nnc(-c2ccccc2F)s1)c1ccccc1F,-3.53% (inactive)
2,CC(C)N=C1CCCC1C(=S)SSC(=S)C1CCCC1=NC(C)C (configuration not stated),24.4% (inactive)
3,O=C(NCc1nnnn1-c1ccc(Cl)cc1)c1ccc2c(c1)OCO2,-8.64% (inactive)
4,CCN1C(=O)[C@H]2[C@@H](c3ccccc3)N[C@]3(CCCN(Cc4ccc(C)cc4)C3=O)[C@H]2C1=O,-1.4% (inactive)
5,O=C(C1=C[C@H](c2ccc(C(F)(F)F)cc2)C[C@H](OCc2ccc(CO)cc2)O1)N1CCN(Cc2ccccc2)CC1,-10.6% (inactive)
6,COc1ccc(C(=O)Nc2cccc(/C=C(/CCC(=O)O)c3nc4ccccc4s3)c2)cc1,-6.71% (inactive)
7,O=C(C1CC1)N1N=C2CCCCC2C1(O)C(F)(F)F (configuration not stated),0.262% (inactive)
8,CSc1nnc(NC(=O)c2nc(S(=O)(=O)Cc3ccc(C)cc3)ncc2Cl)s1,24.2% (inactive)
9,COc1cc(C(=O)N2CCOC23CCN(Cc2ccccc2)CC3)cc(OC)c1OC,4.75% (inactive)
10,C[C@H]1CN([C@@H](C)CO)C(=O)c2cc(-c3ccccc3F)cnc2O[C@H]1CN(C)C(=O)C1CCOCC1,-4.67% (inactive)
11,NC1=CC(=O)C(=O)c2cccnc21,12.1% (inactive)
12,O=C1/C(=C\c2ccc([N+](=O)[O-])cc2)CS(=O)(=O)C/C1=C/c1ccc([N+](=O)[O-])cc1,92.5% (active)
13,CC(C)n1ncc2c(C(=O)N3CCN(Cc4cccs4)CC3)cc(C3CC3)nc21,-5.29% (inactive)
14,COc1ccc(S(=O)(=O)N2CCN(C(=S)NCC3CCCO3)CC2)cc1OC (configuration not stated),74.2% (active)
15,CCc1noc(C)c1C(=O)OCC(=O)c1ccc(NC(=O)CC(C)C)cc1,7.07% (inactive)
16,C=CCOc1cccc(C2C(C(=O)c3ccc(C)o3)=C(O)C(=O)N2CCN2CCOCC2)c1 (configuration not stated),1.89% (inactive)
17,O=NN(CCCl)C(=O)NCCc1cccc[n+]1[O-],1.36% (inactive)
18,Cc1c(Cl)cnc(NC(=O)COC(=O)C2CCCC2)c1Cl,-6.23% (inactive)
19,Cc1ccc(S(=O)(=O)N2C[C@H]3n4c(=O)ccc(=O)n4C[C@H](OC(=O)NC4CCCC4)[C@@]3(O)C2)cc1,0.795% (inactive)
20,C[C@@H]1CN([C@@H](C)CO)C(=O)c2cc(Br)cnc2O[C@@H]1CN(C)C(=O)C1CCCCC1,-0.141% (inactive)
21,CCCCCCn1c(=O)n2n(c1=O)C[C@]1(OC(=O)NCc3ccc(OC)c(OC)c3)CN(S(=O)(=O)c3ccc(C)cc3)C[C@]1(O)C2,-11.4% (inactive)
22,CC(C)C1CCN(C(=O)C2CCC(=O)N(C3CCCCCC3)C2)CC1 (configuration not stated),-25.4% (inactive)

row,SMILES,inhibition
1,COc1ccc(C(C)(C)C)cc1NC(=O)CN(C)C1=NS(=O)(=O)c2ccccc21,-11.2% (inactive)
2,COc1cccc2cc(C(=O)N3CCN(C(=O)c4ccccc4)CC3)c(=O)oc12,-0.766% (inactive)
3,O=C(Nc1ccc([N+](=O)[O-])cc1)C1CC12CCC2 (configuration not stated),-7.83% (inactive)
4,COC(=O)c1[nH]c2cccc(C)c2c1NC(=O)CN1CCCc2ccccc21,87.4% (active)
5,C[C@@H]1CN([C@@H](C)CO)C(=O)c2cc(Br)cnc2O[C@H]1CN(C)Cc1ccc(-c2ccccc2)cc1,-10.5% (inactive)
6,COc1cc2ccccc2cc1C(=O)N1CCOCC1,25.1% (inactive)
7,O=C(c1cc(-c2cccc(O)c2)on1)N1CCc2ccccc2C1,-0.0205% (inactive)
8,NC(=O)c1sc2nc3c(c(-c4ccccc4)c2c1N)CCC3,44.3% (active)
9,O=C(CN1C(=O)c2ccccc2S1(=O)=O)N1CCc2ccccc21,71.7% (active)
10,CCOC(=O)c1cnc(-n2nc(C)cc2C)nc1NNc1cc(C)nc(-c2ccccc2)n1,73.6% (active)
11,COc1cc(C2CC(=O)N3CN(Cc4ccccc4)CSC3=C2C#N)ccc1OCc1ccccc1 (configuration not stated),65% (active)
12,O=C(CSc1nc2cc3c(cc2c(=O)n1CCC1=CCCCC1)OCO3)NCc1ccco1,44.3% (active)
13,COc1cccc(/C=C/c2ccc3ccccc3n2)c1OC(C)=O,56.9% (active)
14,O=C(c1cccs1)N1C[C@H](n2cc(C3CC3)nn2)[C@@H](O)C[C@@H]1c1ccccc1,5.6% (inactive)
15,C[C@H]1CN([C@@H](C)CO)C(=O)c2cc(Br)cnc2O[C@H]1CN(C)S(=O)(=O)c1cccs1,-1.05% (inactive)
16,O=C(/C=C\c1ccc2c(c1)OCO2)NC1(C(=O)Nc2ccc3c(c2)OCCO3)CCCCC1,-3.03% (inactive)
17,CC(C)c1cc(N=O)cc(C(C)C)c1O,11.3% (inactive)
18,CN1CCn2cnc(C(=O)NCC(=O)OC(C)(C)C)c2C1=O,6.74% (inactive)
19,COc1ccc(NC(=O)CN(C)C(=O)c2cc(C)oc2C)cc1,-4.83% (inactive)
20,C=CCNc1cnn(-c2ccc(C)cc2)c(=O)c1Cl,-12.1% (inactive)
21,O=C(CSc1ccc(-c2ccco2)nn1)NCc1ccc2c(c1)OCO2,-3.64% (inactive)
